Measured values as given in PubChem BioAssay.
Values joined by “and” are separate entries in the source; they are usually repeats but may differ in a detail not shown here. Equal entries are not always repeated. Active and inactive are the calls of the source.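 How the source made its calls, unless noted: active means thallium flux through the channel raised or lowered by more than 3 SD from vehicle-only wells, actives on both sides; inactive means the rest.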

Columns and labels:
[1] = tested on: Hepatitis C virus NS3 helicase; assay: blockers of NS3h binding to DNA – biochemical, fluorescence polarization, NIH Clinical Collection, primary screen (AID 743270; call rule not given here); settings: NS3 helicase binding to Cy5-dT15 DNA, stronger effect = higher value, concentration not given here
[2] = biological target: Single-stranded DNA-binding protein (Escherichia coli (strain K12)) (UniProt P0AGE0); assay: SSB-ssDNA binding inhibitors – biochemical, fluorescence polarization, NIH Clinical Collection, counter-screen for HCV NS3 helicase inhibitor project (AID 743271; in the data active means inhibition above about 28%); settings: E. coli SSB-DNA binding, stronger effect = higher value, concentration not given here
[3] = compounds distorting NS3 helicase fluorescence signal – biochemical, NIH Clinical Collection, artefact control for HCV NS3 helicase inhibitor project (AID 743272; call rule not given here;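 further: HCV NS3 helicase with a Cy5 labelled single stranded DNA probe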); settings: fluorescence interference counterscreen, HCV NS3 helicase assay; stronger effect = lower value
[4] = Wnt pathway potentiators raising nuclear beta-catenin – imaging, WNT3A-conditioned medium, mouse C2C12, NPC library, primary screen (AID 1117326; in the data active means nuclear beta-catenin stimulation mostly above about 4.2%, no sharp cut-off; inactive means mostly below about 10%); settings: stronger effect = higher value
[5] = stimulators of insulin release from INS-1E, primary screen, cell-based, 5 mM glucose, NPC library (AID 1117329;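 active means compound raises insulin release from rat beta cells at 5 mM glucose, no numeric limit stated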); settings: rat INS-1E insulin secretion, at 10 µM, stronger effect = higher value
[6] = growth inhibition of GSK3B-pretreated HCT116 cells – cell-based, CellTiter-Glo, 0.2 to 20 µM (AID 1117336;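 active means compounds lowering colon cancer cell viability after pretreatment blocking the GSK3B kinase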); settings: HCT116 viability after GSK3B inhibitor, at 20 µM, stronger effect = higher value
[7] = inhibition of endothelial tube formation, primary screen, imaging, VEGF stimulated, CD31 staining, tube area, NPC library (AID 1117340;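 active means compound that reduces growth-factor-driven endothelial tube area in a mixed cell culture, no cutoff stated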); settings: VEGF-stimulated ADSC/ECFC co-culture, at 10 µM, stronger effect = higher value
[8] = GLP1 release stimulators, primary, NCI-H716, NPC library (AID 1117341;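 active means compound raises GLP1 secretion from the human gut endocrine cells, with no numeric limit stated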); settings: NCI-H716 cells, at 10 µM, stronger effect = higher value
[9] = HCT116 colon cancer cell growth inhibition, primary screen, CellTiter-Glo luminescence, NPC library (AID 1117342;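 active means compounds that lower survival of HCT116 colon cancer cells in the luminescence readout, no numeric limit stated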); settings: at 20 µM (top of the series)
[10] = reduced SW480 viability measured with CellTiter-Glo, NPC library, primary (AID 1117343;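 active means compounds that lower viability of the colon cancer cells in the luminescence readout, with no numeric limit stated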); settings: CellTiter-Glo luminescence; at 20 µM (top of the series)
[11] = NPC library primary testing for decreased DLD-1 cell viability via CellTiter-Glo (AID 1117346;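 active means compounds that lower survival of DLD-1 colon cancer cells in the luminescence readout, no cutoff given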); settings: DLD-1 viability, CellTiter-Glo luminescence; at 20 µM (top of the series)
[12] = biological target: 6-phosphogluconate dehydrogenase, decarboxylating (Homo sapiens) (UniProt P52209); assay: inhibition of human phosphogluconate dehydrogenase – biochemical, recombinant enzyme, NADPH absorbance, primary screen (AID 1159550;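 active means at least 20% inhibition of 6-phosphogluconate dehydrogenase activity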); settings: recombinant 6PGD, NADPH absorbance 341 nm; at 10 µM; stronger effect = higher value
Sequence of 6-phosphogluconate dehydrogenase, decarboxylating (Homo sapiens) (P52209 whole entry, looked up): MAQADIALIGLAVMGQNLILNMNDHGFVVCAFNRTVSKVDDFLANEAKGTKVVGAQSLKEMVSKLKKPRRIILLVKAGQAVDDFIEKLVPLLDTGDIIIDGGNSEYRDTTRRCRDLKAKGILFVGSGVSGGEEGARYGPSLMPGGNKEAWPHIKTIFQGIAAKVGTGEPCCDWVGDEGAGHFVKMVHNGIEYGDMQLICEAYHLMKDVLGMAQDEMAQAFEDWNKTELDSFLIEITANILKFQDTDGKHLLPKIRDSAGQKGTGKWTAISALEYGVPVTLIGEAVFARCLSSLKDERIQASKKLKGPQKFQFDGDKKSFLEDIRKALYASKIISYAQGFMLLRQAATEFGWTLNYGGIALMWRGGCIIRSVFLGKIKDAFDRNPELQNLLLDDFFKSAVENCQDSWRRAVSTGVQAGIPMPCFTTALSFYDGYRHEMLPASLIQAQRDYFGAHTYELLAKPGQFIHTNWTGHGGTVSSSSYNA

[13] = EMT-state selective cytotoxicity in co-culture – imaging, PC-3E GFP, TEM4-18 mCherry, primary screen (AID 1345086;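 active means compounds killing one labelled cell type while sparing the other, by normalised counts and ratio limits, not self-fluorescent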;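 on all read-outs here: cells exposed to compound for 72 h before imaging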;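 on red/green cell ratio (normalised): normalised mesenchymal count divided by normalised epithelial count so high means epithelial killing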); settings: PC-3E GFP / TEM4-18 mCherry co-culture, imaging cell counts, at 1 µM; for red/green cell ratio (normalised): actives lie on both sides, counts scaled to control wells, 1 = unselective
[14] = MELAS cybrid and Rieske KO viability enhancers – cell-based, MELAS cybrids, Rieske KO mouse fibroblasts, CellTiter-Glo, primary screen (AID 1508586;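 active means mean z-score across replicates of 1.96 or higher in either the MELAS or the Rieske mutant cell line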;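 further: z relative to plate mean and SD of compound and empty wells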); settings: low glucose
[15] = biological target: NAD(+) hydrolase SARM1 (Homo sapiens) (UniProt Q6SZW1); assay: blocking NAD cleavage by SARM1 SAM-TIR – cell lysate, NAD-Glo luminescence (AID 1508614;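 active means compound whose remaining NAD level is above about 45 nM, limit read from the data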); settings: SAM-TIR HEK293T lysate NADase, at 1 µM, stronger effect = higher value
Sequence of NAD(+) hydrolase SARM1 (Homo sapiens) (Q6SZW1 whole entry, looked up, the tested form may be a part): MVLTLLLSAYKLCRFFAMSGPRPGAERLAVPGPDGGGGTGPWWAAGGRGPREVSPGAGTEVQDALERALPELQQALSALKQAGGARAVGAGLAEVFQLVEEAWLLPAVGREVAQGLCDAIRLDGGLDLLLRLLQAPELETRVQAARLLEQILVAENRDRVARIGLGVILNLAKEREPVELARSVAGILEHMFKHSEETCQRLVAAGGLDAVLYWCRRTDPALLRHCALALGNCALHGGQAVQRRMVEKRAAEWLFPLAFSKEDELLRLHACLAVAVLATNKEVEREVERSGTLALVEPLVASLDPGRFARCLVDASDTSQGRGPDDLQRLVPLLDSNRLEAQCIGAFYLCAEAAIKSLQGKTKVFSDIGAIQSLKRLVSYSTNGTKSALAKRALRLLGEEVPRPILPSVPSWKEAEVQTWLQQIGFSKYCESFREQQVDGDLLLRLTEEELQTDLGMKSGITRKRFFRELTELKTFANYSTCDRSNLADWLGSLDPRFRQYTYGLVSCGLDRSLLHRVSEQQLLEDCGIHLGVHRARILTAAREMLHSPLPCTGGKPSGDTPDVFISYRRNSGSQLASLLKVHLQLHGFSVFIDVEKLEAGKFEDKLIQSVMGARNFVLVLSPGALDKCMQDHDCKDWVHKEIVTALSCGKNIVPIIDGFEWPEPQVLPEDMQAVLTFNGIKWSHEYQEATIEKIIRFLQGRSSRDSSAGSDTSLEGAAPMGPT

[16] = biological target: Mitogen-activated protein kinase 7 (Homo sapiens) (UniProt Q13164); assay: Gal4-ERK5 driven luciferase induction – cell-based, HTS, primary screen (AID 1508626;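 active means luciferase signal above three times the same-plate solvent-only control wells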;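 further: luciferase driven by Gal4-ERK5 fusion binding five Gal4 sites before minimal TATA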); settings: HeLa Gal4-ERK5 transactivation, 18 h, at 5 µM, stronger effect = higher value
Sequence of Mitogen-activated protein kinase 7 (Homo sapiens) (Q13164 whole entry, looked up, the tested form may be a part): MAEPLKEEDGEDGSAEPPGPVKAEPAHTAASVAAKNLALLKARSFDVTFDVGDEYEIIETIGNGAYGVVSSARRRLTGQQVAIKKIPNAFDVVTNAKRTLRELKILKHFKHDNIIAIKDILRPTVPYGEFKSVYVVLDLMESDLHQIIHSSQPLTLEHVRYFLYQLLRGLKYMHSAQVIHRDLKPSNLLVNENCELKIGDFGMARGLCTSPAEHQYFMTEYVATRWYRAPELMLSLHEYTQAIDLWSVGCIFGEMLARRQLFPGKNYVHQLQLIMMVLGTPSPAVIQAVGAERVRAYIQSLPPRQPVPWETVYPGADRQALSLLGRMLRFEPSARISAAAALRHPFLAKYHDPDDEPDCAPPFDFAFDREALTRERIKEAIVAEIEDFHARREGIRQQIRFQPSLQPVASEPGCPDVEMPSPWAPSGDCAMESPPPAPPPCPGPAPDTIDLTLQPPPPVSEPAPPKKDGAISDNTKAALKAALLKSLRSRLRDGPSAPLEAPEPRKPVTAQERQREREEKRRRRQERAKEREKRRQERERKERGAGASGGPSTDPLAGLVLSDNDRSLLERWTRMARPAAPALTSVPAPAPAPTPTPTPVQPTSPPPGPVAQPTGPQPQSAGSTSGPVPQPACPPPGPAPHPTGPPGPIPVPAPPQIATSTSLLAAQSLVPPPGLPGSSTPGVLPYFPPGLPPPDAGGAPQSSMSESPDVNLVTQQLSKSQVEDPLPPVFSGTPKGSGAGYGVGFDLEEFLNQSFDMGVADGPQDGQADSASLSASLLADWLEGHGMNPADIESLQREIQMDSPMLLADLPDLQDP

F380Y = assay: BK channel mutant inhibitors and activators – cell-based, U2OS BacMam, thallium flux, beta subunits, selectivity assay, profiling panel (AID 1259406); settings: U2OS BacMam BK variants, at 30 µM;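 further: initial slope of Thallos dye fluorescence rise after thallium is added; log ratio against the mean of 0.3% DMSO vehicle wells on the same plate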
F380Y/beta2Delta = assay: as above; settings: U2OS BacMam BK variants, at 30 µM
[17] = biological target: Calcium-activated potassium channel subunit alpha-1 (Homo sapiens) + Leucine-rich repeat-containing protein 26 (Homo sapiens) (UniProt Q12791+Q2I0M4); assay: as above; settings: U2OS BacMam BK variants, F380Y/Slo1WT/gamma1, at 30 µM
Sequence of Calcium-activated potassium channel subunit alpha-1 (Homo sapiens) + Leucine-rich repeat-containing protein 26 (Homo sapiens) (Q2I0M4 whole entry, looked up, one chain of several): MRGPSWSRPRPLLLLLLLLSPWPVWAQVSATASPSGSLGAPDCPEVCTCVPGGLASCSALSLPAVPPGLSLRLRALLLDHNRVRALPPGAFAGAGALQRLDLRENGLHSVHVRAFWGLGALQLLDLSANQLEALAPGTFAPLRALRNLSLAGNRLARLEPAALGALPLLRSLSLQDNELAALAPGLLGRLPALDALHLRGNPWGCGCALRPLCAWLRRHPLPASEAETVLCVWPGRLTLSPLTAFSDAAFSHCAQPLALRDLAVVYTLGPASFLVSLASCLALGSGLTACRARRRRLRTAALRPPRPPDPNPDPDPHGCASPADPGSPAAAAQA

[18] = viability loss with induced miR-34 in A549 – imaging, A549 dox-inducible miR-34, nuclei and caspase counts, primary screen (AID 1347080;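 active means compounds whose cell count with miR-34 switched on is under 0.7 times the count with it off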); settings: A549 miR-34 inducible, Hoechst nuclei count, 48 h
[19] = measured here: epithelial PC-3E GFP cell survival
[20] = measured here: mesenchymal TEM4-18 mCherry cell survival
[21] = MELAS cybrid survival, CellTiter-Glo 48 h, stronger effect = higher value
[22] = Rieske KO mouse fibroblast survival, CellTiter-Glo 72 h
[23] = stronger effect = lower value, cell number ratio, induced over uninduced
[24] = measured here: relative caspase fold change +Dox/-Dox
[25] = measured here: total cells with miR-34 induction, stronger effect = lower value
[26] = measured here: total cells without miR-34 induction

Cc1ccccc1C(OCCN(C)C)c1ccccc1 (stereo unspecified)
0.78: normalised cell number [13, 19]
active: insulin secretion stimulation [5] 39.3%
inactive: inhibition [1] -10.4% and -11.4% | inhibition [2] -0.48% and -2.76% | fluorescence ratio [3] 0.88 and 1.01 | nuclear beta-catenin stimulation ([4]; at 10 µM) 0.6% | viability decrease [6] -86.6% | tube area decrease [7] 2.8% | GLP1 secretion stimulation [8] 2.1% | inhibition of viability [9] 8.67% | viability decrease (inhibition) [10] 45.8% | viability decrease (inhibition) [11] -5% | inhibition [12] 5.27% | red/green cell ratio (normalised) [13] 1.09 | z-score [14, 21] -0.259 and -1.08 | remaining NAD [15] 10 nM | luciferase signal [16] 40 AU | log fold change Tl+ flux (F380Y) 0.0933 and 0.0755 | log fold change Tl+ flux (F380Y/beta2Delta) 0.0734 and 0.0188 | log fold change Tl+ flux [17] -0.00307 and 0.0363
-0.358 and 0.0536: z-score [14, 22]
1.7%: nuclear beta-catenin stimulation ([4]; stimulation, at 2 µM)
0.85: normalised cell number [13, 20]

NS(=O)(=O)c1cc2c(cc1C(F)(F)F)NC(Cc1ccccc1)NS2(=O)=O (stereo unspecified)
10100 and 9580 and 13500: cell count [18, 26]
1.12: normalised cell number [13, 19]
10000 and 8170 and 11600: cell count [18, 25]
1.7%: nuclear beta-catenin stimulation ([4]; stimulation, at 2 µM)
-0.203: z-score [14, 22]
3.31 and 1.41 and 3.71: fold change [18, 24]
inactive: inhibition [1] -0.45% | inhibition [2] 1.05% | fluorescence ratio [3] 0.99 | nuclear beta-catenin stimulation ([4]; at 10 µM) 0.1% | insulin secretion stimulation [5] 0.8% | viability decrease [6] -5.2% | tube area decrease [7] -25.6% | GLP1 secretion stimulation [8] 1.6% | inhibition of viability [9] -9.63% | viability decrease (inhibition) [10] 18.1% | viability decrease (inhibition) [11] -18.1% | inhibition [12] -18.8% | red/green cell ratio (normalised) [13] 1.09 | fold change [18, 23] 0.994 and 0.853 and 0.857 | z-score [14, 21] 0.478 | remaining NAD [15] 10 nM | luciferase signal [16] 36 AU | log fold change Tl+ flux (F380Y) 0.0508 | log fold change Tl+ flux (F380Y/beta2Delta) 0.0485 | log fold change Tl+ flux [17] -0.0118
1.22: normalised cell number [13, 20]

CC(=O)CCCCn1c(=O)c2c(ncn2C)n(C)c1=O
1.37: normalised cell number [13, 20]
active: viability decrease (inhibition) [10] 52.4%
-0.8%: nuclear beta-catenin stimulation ([4]; stimulation, at 2 µM)
1.25: normalised cell number [13, 19]
0.0131 and -0.0411: z-score [14, 22]
inactive: inhibition [1] -5.15% | inhibition [2] -2.41% | fluorescence ratio [3] 1 | nuclear beta-catenin stimulation ([4]; at 10 µM) 0.1% | insulin secretion stimulation [5] -1.6% | viability decrease [6] 2.8% | tube area decrease [7] -8.3% | GLP1 secretion stimulation [8] 1.9% | inhibition of viability [9] -8.4% | viability decrease (inhibition) [11] 10.8% | inhibition [12] 4.74% | red/green cell ratio (normalised) [13] 1.09 | z-score [14, 21] 0.897 and 0.351 | remaining NAD [15] 10 nM | luciferase signal [16] 88 AU | log fold change Tl+ flux (F380Y) 0.00269 | log fold change Tl+ flux (F380Y/beta2Delta) -0.0305 | log fold change Tl+ flux [17] -0.00624

Cc1ccc(S(=O)(=O)NC(=O)NN2CCCCCC2)cc1
1.09: normalised cell number [13, 19]
-0.9%: nuclear beta-catenin stimulation ([4]; stimulation, at 2 µM)
-0.174 and -0.295: z-score [14, 22]
1.13: normalised cell number [13, 20]
inactive: inhibition [1] -2.27% | inhibition [2] -2.76% | fluorescence ratio [3] 1 | nuclear beta-catenin stimulation ([4]; at 10 µM) 0.5% | viability decrease [6] -7% | tube area decrease [7] -13.2% | GLP1 secretion stimulation [8] 1.4% | inhibition of viability [9] -14.9% | viability decrease (inhibition) [10] -1.7% | viability decrease (inhibition) [11] 4.8% | inhibition [12] 16.2% | red/green cell ratio (normalised) [13] 1.04 | z-score [14, 21] -0.943 and -0.476 | remaining NAD [15] 10 nM | luciferase signal [16] 144 AU | log fold change Tl+ flux (F380Y) -0.0421 | log fold change Tl+ flux (F380Y/beta2Delta) -0.0238 | log fold change Tl+ flux [17] 0.0367
active: insulin secretion stimulation [5] 60.9%

CC(C)[N+](C)(CCOC(=O)C1c2ccccc2Oc2ccccc21)C(C)C
inactive: inhibition [1] -1.36% | inhibition [2] 0.29% | fluorescence ratio [3] 0.96 | nuclear beta-catenin stimulation ([4]; at 10 µM) 1.3% | insulin secretion stimulation [5] 0.2% | viability decrease [6] -14.9% | tube area decrease [7] 9.2% | GLP1 secretion stimulation [8] 0.4% | inhibition of viability [9] 6.7% | viability decrease (inhibition) [10] -1.5% | viability decrease (inhibition) [11] -16.9% | inhibition [12] 6.27% | red/green cell ratio (normalised) [13] 1.27 | z-score [14, 21] 0.349 | remaining NAD [15] 10 nM | luciferase signal [16] 48 AU | log fold change Tl+ flux (F380Y) 0.0202 | log fold change Tl+ flux (F380Y/beta2Delta) 0.0277 | log fold change Tl+ flux [17] -0.0355
1.3: normalised cell number [13, 20]
0.213: z-score [14, 22]
3.3%: nuclear beta-catenin stimulation ([4]; stimulation, at 2 µM)
1.02: normalised cell number [13, 19]

Nc1ccc(S(=O)(=O)c2ccc(N)cc2)cc1
1.14: normalised cell number [13, 19]
inactive: inhibition [1] -3.18% | inhibition [2] 0.29% | fluorescence ratio [3] 0.95 | nuclear beta-catenin stimulation ([4]; at 10 µM) -0.7% | insulin secretion stimulation [5] -2.3% | viability decrease [6] -8.05% | tube area decrease [7] 8.8% | GLP1 secretion stimulation [8] -1.2% | inhibition of viability [9] 1.3% | viability decrease (inhibition) [11] 7.95% | inhibition [12] 14.4% | red/green cell ratio (normalised) [13] 1.31 | fold change [18, 23] 0.912 and 0.897 and 0.875 | z-score [14, 21] 0.848 | remaining NAD [15] 10 nM | luciferase signal [16] 32 AU | log fold change Tl+ flux (F380Y) 0.0363 | log fold change Tl+ flux (F380Y/beta2Delta) 0.0421 | log fold change Tl+ flux [17] -0.0163
0.158: z-score [14, 22]
1.49: normalised cell number [13, 20]
-0.4%: nuclear beta-catenin stimulation ([4]; stimulation, at 2 µM)
9830 and 8600 and 10200: cell count [18, 25]
10800 and 9580 and 11700: cell count [18, 26]
active: viability decrease (inhibition) [10] 59.5%
2.46 and 1.04 and 1.7: fold change [18, 24]

CCN(CC)CCNC(=O)c1ccc(N)cc1
0.59: normalised cell number [13, 20]
-0.144 and -0.31 and 0.675: z-score [14, 22]
0.66: normalised cell number [13, 19]
inactive: nuclear beta-catenin stimulation ([4]; at 10 µM) 1.2% | insulin secretion stimulation [5] 1.1% | viability decrease [6] 1.4% | tube area decrease [7] 8.7% | GLP1 secretion stimulation [8] 2.8% | inhibition of viability [9] 15.3% | viability decrease (inhibition) [10] -11.5% | viability decrease (inhibition) [11] -4.7% | inhibition [12] 13.2% | red/green cell ratio (normalised) [13] 0.9 | z-score [14, 21] -0.241 and -0.159 and 0.703 | remaining NAD [15] 10 nM | luciferase signal [16] 56 AU | log fold change Tl+ flux (F380Y) -0.0589 | log fold change Tl+ flux (F380Y/beta2Delta) 0.0202 | log fold change Tl+ flux [17] 0.0259
2.4%: nuclear beta-catenin stimulation ([4]; stimulation, at 2 µM)
